Measured values as given in PubChem BioAssay (NCATS).
Records with an inconclusive call do not appear. Unless noted, calls come from the whole dose curve; as a rule, active = well fitted curve in either direction with a large enough effect (not every such curve was filed as active); inconclusive = small, poorly fitted or top-dose-only effect, or another doubt; inactive = flat fitted curve, though single readings scatter.

Columns and labels:
[1] = AP1 Signaling Pathway (AID 357); conditions: ME-180 AP-1-bla reporter, EGF-induced, beta-lactamase ratio, 5 h; at 17.2 µM (top of the series) unless noted;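 note: ME-180 reporter cells stimulated with EGF at its EC50 level; % is set by controls: 0 for no effect and ±100 for the full control effect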
Summary of the method: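 Cells are seeded overnight, exposed to compound titrations and an EC50 level of EGF for 5 hours at 37 °C, then loaded with CCF4 dye for 2.5 hours. Beta-lactamase activity under the AP-1 element is read as a blue/green ratio.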

[2] = NFAT Signaling Pathway (AID 444); conditions: Jurkat NFAT-bla M1, carbachol, beta-lactamase ratio, 5 h; at 17.2 µM (top of the series) unless noted;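 note: carbachol stimulus at about its EC50 of 1 µM final; % is set by controls: 0 for no effect and ±100 for the full control effect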
Summary of the method: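 Read-out: CCF4 FRET ratio (460 nm/530 nm) after 1 h RT dye loading, used for %activity and AC50 from titration series. Cells: Jurkat NFAT-β-lactamase/M1 line, treated with compound plus 1 uM carbachol for 5 h, 37 °C.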

[3] = Stat Signaling Pathway (AID 446); conditions: ME-180 SIE beta-lactamase reporter, IL-6 stimulated, 5 h; at 17.2 µM (top of the series) unless noted;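 note: ME-180 cervical cancer cells given 40 pM IL-6 alongside compound; SIE-controlled beta-lactamase reporter measured as 460/530 nm FRET emission ratio; % is set by controls: 0 for no effect and ±100 for the full control effect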
Summary of the method: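 Screening format detects activators and inhibitors alike: ME-180 SIE-bla cells stimulated at 40 pM IL-6 for 5 hrs with compound, then dual-emission beta-lactamase read at 405 nm excitation.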

[4] = biological target: Glucocorticoid receptor (Homo sapiens) (UniProt P04150); test: GR-GFP Redistribution (AID 450;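 active = compounds whose dose series gives a full or clear partial fitted curve of increased nuclear translocation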; note: potency is the fitted concentration of half-maximal effect)
Glucocorticoid receptor (Homo sapiens), sequence (P04150 whole entry, looked up): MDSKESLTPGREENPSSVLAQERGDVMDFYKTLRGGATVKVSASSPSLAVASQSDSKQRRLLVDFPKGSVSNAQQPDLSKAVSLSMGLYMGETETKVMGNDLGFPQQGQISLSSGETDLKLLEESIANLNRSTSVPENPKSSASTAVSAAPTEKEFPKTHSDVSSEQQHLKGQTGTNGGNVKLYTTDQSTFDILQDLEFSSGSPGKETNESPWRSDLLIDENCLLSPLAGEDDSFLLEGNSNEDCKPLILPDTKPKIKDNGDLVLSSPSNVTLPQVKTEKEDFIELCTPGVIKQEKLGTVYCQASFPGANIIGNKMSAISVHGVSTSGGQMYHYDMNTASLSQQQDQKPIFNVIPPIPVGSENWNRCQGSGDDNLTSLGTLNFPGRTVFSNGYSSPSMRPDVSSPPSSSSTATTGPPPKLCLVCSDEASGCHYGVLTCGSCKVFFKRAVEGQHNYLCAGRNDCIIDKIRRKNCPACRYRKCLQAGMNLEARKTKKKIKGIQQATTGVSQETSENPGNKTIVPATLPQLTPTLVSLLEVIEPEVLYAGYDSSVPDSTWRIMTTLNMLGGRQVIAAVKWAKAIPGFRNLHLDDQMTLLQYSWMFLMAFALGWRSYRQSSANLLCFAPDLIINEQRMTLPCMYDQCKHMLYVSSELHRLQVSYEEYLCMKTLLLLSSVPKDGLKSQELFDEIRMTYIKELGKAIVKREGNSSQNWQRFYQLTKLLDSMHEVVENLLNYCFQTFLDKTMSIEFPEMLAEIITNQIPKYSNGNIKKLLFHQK

Cc1noc(NS(=O)(=O)c2ccc(NC(=O)COc3ccccc3)cc2)c1C
inactive: activity change, negative = inhibition [1] 2.17% | activity change, negative = inhibition [2] 1.26% | activity, negative = inhibition [3] -0.515% | Potency [4] > 20.6 µM

CC(=O)Nc1cccc(NC(=O)CSc2nc(C)c(C)c(C)c2C#N)c1
inactive: activity change, negative = inhibition [1] -13.8% | activity change, negative = inhibition [2] 8.76% | activity, negative = inhibition [3] -4.2% | Potency [4] > 20.6 µM

c1ccc2c(c1)nc(CN1CCOCC1)n1c3ccccc3nc21
inactive: activity change, negative = inhibition [1] 25.2% | activity change, negative = inhibition [2] 25.2% | activity, negative = inhibition [3] 14.3% | Potency [4] > 20.6 µM

O=S(=O)(/C=C/c1ccccc1)Nc1ccc2c(c1)OCO2
inactive: activity change, negative = inhibition [1] -20.8% | activity change, negative = inhibition [2] -26.9% | activity, negative = inhibition [3] -22.1% | Potency [4] > 20.6 µM

COC(=O)c1cc2c(=O)n3cccc(C)c3nc2n(Cc2cccnc2)c1=N
inactive: activity change, negative = inhibition [1] 7.65% | activity change, negative = inhibition [2] -10.7% | activity, negative = inhibition [3] 15.4% | Potency [4] > 20.6 µM

CN(C)C(CN1C(=O)C2CC=CCC2C1=O)c1cn(C)c2ccccc12 (configuration not stated)
inactive: activity change, negative = inhibition [1] 10.2% | activity change, negative = inhibition [2] 4.1% | activity, negative = inhibition [3] -3.79% | Potency [4] > 20.6 µM

CCOC(=O)c1c(CN2CCN(C)CC2)n(C)c2cc(Br)c(OC)cc12
inactive: activity change, negative = inhibition [1] 5.82% | activity change, negative = inhibition [2] 20.5% | activity, negative = inhibition [3] -13% | Potency [4] > 20.6 µM

Cc1ccc2[nH]c3c(c2c1)CN(C(=O)CN1CC(C)OC(C)C1)CC3 (configuration not stated)
inactive: activity change, negative = inhibition [1] -2.87% | activity change, negative = inhibition [2] -2.75% | activity, negative = inhibition [3] 2.26% | Potency [4] > 20.6 µM

CCOC(=O)c1ccc(N2CC(O)=C(c3nc4ccccc4c(=O)[nH]3)C2=N)cc1
inactive: activity change, negative = inhibition [1] -27.9% | activity change, negative = inhibition [2] -8.54% | activity, negative = inhibition [3] -21.7% | Potency [4] > 20.6 µM

CCOC(=O)c1ccc2nc(NC(NC(C)=O)(C(=O)OC)C(F)(F)F)sc2c1 (configuration not stated)
inactive: activity change, negative = inhibition [1] -14% | activity change, negative = inhibition [2] -1.54% | activity, negative = inhibition [3] -10.8% | Potency [4] > 20.6 µM

CCCCc1[nH]c(=O)c(C#N)c2c1CSC(C)(C)C2
inactive: activity change, negative = inhibition [1] 15.5% | activity change, negative = inhibition [2] -2.98% | activity, negative = inhibition [3] 3.1% | Potency [4] > 20.6 µM

CCCCC1CC1C(=O)Nc1ccc(OC)c(OC)c1 (configuration not stated)
inactive: activity change, negative = inhibition [1] -2.76% | activity change, negative = inhibition [2] 3.38% | activity, negative = inhibition [3] 6.67% | Potency [4] > 20.6 µM

CC(=O)c1cc2c(=O)c3ccccc3oc2nc1C
inactive: activity change, negative = inhibition [1] -1.73% | activity change, negative = inhibition [2] -16.9% | activity, negative = inhibition [3] 7.33% | Potency [4] > 20.6 µM

O=C(O)c1cnn2c(C(F)(F)F)cc(-c3ccco3)nc12
inactive: activity change, negative = inhibition [1] 11% | activity change, negative = inhibition [2] 1.41% | activity, negative = inhibition [3] 16.2% | Potency [4] > 20.6 µM

Cc1nnc(SCCC#N)n(CCC#N)c1=O
inactive: activity change, negative = inhibition [1] 25.1% | activity change, negative = inhibition [2] -2.84% | activity, negative = inhibition [3] -5.67% | Potency [4] > 20.6 µM

COC(=O)C(NC(=O)c1ccccc1)(Nc1nccs1)C(F)(F)F (configuration not stated)
inactive: activity change, negative = inhibition [1] 6.27% | activity change, negative = inhibition [2] 2.67% | activity, negative = inhibition [3] 5.62% | Potency [4] > 20.6 µM

O=C1C(=O)N(CCCn2ccnc2)C(c2ccccn2)/C1=C(/O)c1ccccc1 (configuration not stated)
inactive: activity change, negative = inhibition [1] 15.8% | activity change, negative = inhibition [2] 6.66% | activity, negative = inhibition [3] -2.92% | Potency [4] > 20.6 µM

CCOC(=O)CCc1c(C)c(C#N)c2nc3ccccc3n2c1-n1ccnc1
inactive: activity change, negative = inhibition [1] -6.27% | activity change, negative = inhibition [2] 10% | activity, negative = inhibition [3] 14.7% | Potency [4] > 20.6 µM
